# Source: PubChem BioAssay
# Activity calls are given as the source filed them.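 The calls were made as follows, unless noted: active = NADPH fluorescence slope more negative than the mean of all samples by about 3 SD, 99.7% confidence; inactive = the rest.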 Where a SMILES comes first, the peptide text is derived from it. The star is where a group is joined. Boc = CC(C)(C)OC(=O)*
# Key:
# [1] = inhibitors of TNFa-induced NFkB p65 translocation, primary screen, imaging, HUVEC, MLSMR starter and 10KST1 sets (AID 438;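 active = inhibition above 20% together with a positive visual image hit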;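 also: compound added about 3h40 before a 20 min TNFalpha stimulation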;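 as to inhibition: signal is the nuclear over cytoplasmic p65 intensity ratio per well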); settings: HUVEC TNFa-induced p65 nuclear translocation; cell count: measured here: nuclei count (cytotoxicity indicator), at 2.08 µM; inhibition: at 2 µM, stronger effect = higher value, 0% TNFa-plus-vehicle, 100% no-TNFa wells
# [2] = reduction of polyQ htt aggregates in cells – imaging, exon1htt(103Q)mCFP cells, high-content imaging, primary screen (AID 483;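 active = visual image review flags a hit and inhibition of aggregation exceeds 20%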;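 also: compound exposure lasted 3 days before fixation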;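 as to nuclei count: percent of the per-plate median nuclei count of sample wells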); settings: exon1htt(103Q)mCFP cell line, aggregate imaging, at 2 µM; inhibition of aggregation: stronger effect = higher value; nuclei count: measured here: cell count, toxicity
# [3] = endothelial E-selectin expression blockers – imaging, HUVEC, immunofluorescence, MLSMR starter and 10KST1 sets, primary screen (AID 487;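 active = visually confirmed hit in the image check and inhibition above 20%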;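 as to inhibition: signal is fraction of cell area covered by stained E-selectin grains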;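 as to nuclei count: 100% = median nuclei count of all wells on the same plate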); settings: HUVEC TNFalpha-induced E-selectin immunofluorescence imaging, at 2 µM; inhibition: stronger effect = higher value; nuclei count: measured here: cell number, toxicity
# [4] = target: Voltage-gated potassium channel subunit beta-2 (Rattus norvegicus) (UniProt P62483); experiment: inhibitors of rat Kvbeta2 reductase activity – biochemical, NADPH fluorescence, primary screen (AID 622;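 active = fluorescence slope higher than the sample average by over 3 SD, cut at about -0.22 in these data, passing the limit was not always enough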;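 also: slope of raw intensity against log time taken from 70 to 1610 s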); settings: recombinant KvBeta, 4-cyanobenzaldehyde reduction, at 10 µM, stronger effect = higher value
# Voltage-gated potassium channel subunit beta-2 (Rattus norvegicus), sequence (P62483 whole entry, looked up): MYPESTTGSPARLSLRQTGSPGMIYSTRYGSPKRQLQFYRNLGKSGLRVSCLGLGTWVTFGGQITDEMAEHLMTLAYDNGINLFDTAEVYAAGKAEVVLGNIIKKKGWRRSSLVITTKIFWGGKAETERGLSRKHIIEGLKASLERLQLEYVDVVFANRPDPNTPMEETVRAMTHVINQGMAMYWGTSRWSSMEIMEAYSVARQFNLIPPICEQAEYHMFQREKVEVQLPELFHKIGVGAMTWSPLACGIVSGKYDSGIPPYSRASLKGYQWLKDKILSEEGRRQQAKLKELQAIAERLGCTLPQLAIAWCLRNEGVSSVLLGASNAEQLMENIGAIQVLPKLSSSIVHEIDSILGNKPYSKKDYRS
# [5] = target: Voltage-gated potassium channel subunit beta-2 (Rattus norvegicus) (UniProt P62483); experiment: enhancers of rat Kvbeta2 NADPH turnover – biochemical, NADPH fluorescence, primary screen (AID 623); settings: Recombinant KvBeta, NADPH fluorescence decrease slope, 10 min; at 10 µM; stronger effect = lower value;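 also: fluorescence intensity change per second fitted from 20 to 320 s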
# [6] = target: Alpha-2C adrenergic receptor (Homo sapiens) (UniProt P18825); experiment: compounds altering alpha2C-coupled GIRK flux – cell-based, HEK293 alpha2C/GIRK1/2, thallium flux, primary screen (AID 624;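 active = fluorescence slope after compound addition differing from the mean of all screened samples at 99.7% confidence, in either direction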;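 also: slope of fluorescence ratio to pre-addition baseline per second over 15 to 24 s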); settings: thallium flux BTC fluorescence, at 10 µM, actives lie on both sides
# Alpha-2C adrenergic receptor (Homo sapiens), sequence (P18825 whole entry, looked up): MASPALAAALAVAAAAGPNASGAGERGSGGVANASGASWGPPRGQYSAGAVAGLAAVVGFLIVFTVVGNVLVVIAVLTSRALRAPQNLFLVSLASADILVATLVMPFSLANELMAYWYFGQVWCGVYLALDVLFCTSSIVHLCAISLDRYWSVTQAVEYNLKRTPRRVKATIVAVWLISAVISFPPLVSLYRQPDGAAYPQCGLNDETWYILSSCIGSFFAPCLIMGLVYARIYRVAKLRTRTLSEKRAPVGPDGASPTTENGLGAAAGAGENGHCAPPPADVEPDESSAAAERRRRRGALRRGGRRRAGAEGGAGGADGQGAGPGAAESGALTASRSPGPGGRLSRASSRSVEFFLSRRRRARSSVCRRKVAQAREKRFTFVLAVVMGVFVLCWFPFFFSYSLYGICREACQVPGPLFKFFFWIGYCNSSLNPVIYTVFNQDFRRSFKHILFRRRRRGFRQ
# [7] = blockers of RIG-like receptor reporter activation – cell-based, Sendai virus stimulus, luciferase, 10K MLSCN set, TLR/RLR signaling modifier project, primary screen (AID 602276;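 active = inhibition at or above 50% at 10 µM; inactive = inhibition below 50%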;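 also: firefly luciferase from ISG56 promoter only with Renilla not read in this screen; 0% = Sendai virus plus DMSO and 100% = medium plus DMSO without virus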); settings: HEK293 RL24 IRF3 luciferase reporter, at 10 µM, stronger effect = higher value
# [8] = TLR3 IRF3 reporter activation blockers – cell-based, poly I:C stimulus, luciferase, 10K MLSCN set, primary screen (AID 602277;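 active = inhibition of the reporter signal at or above 50%; inactive = inhibition below 50%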); settings: HEK293-TLR3 RL24 IRF3 luciferase reporter, at 10 µM, stronger effect = higher value
SMILES,cell count [1],inhibition [1],inhibition of aggregation [2],nuclei count [2] [%],inhibition [3],nuclei count [3] [%],fluorescence slope [4],NADPH fluorescence slope [5],slope [6],inhibition [7],inhibition [8]
COc1cc(SC)ccc1C(=O)Nc1ccon1,461,-10.3% (inactive),-0.3% (inactive),93,20.1% (inactive),91.2,-0.608 (inactive),2.8e-05 (inactive),0.00729 (inactive),-57.7% (inactive),-144% (inactive)
CCCNC(=O)NC1C(NC(=O)NCCC)N(C)C(=O)N1C (stereo not drawn),551,-0.3% (inactive),-4.3% (inactive),98.1,-60.1% (inactive),116,-0.461 (inactive),2.5e-05 (inactive),0.00546 (inactive),-0.304% (inactive),16.2% (inactive)
O=C(NCc1cccs1)C1CCCN(c2ncccn2)C1 (stereo not drawn),404,-3% (inactive),13.4% (inactive),96.8,-10.2% (inactive),123,-0.5 (inactive),-1.3e-05 (inactive),0.00547 (inactive),12.7% (inactive),9.11% (inactive)
COc1ccc(OC)c(C(C)NC=O)c1 (stereo not drawn),438,3% (inactive),14.2% (inactive),108,-56.8% (inactive),108,-0.449 (inactive),1.3e-05 (inactive),0.00556 (inactive),0.449% (inactive),23.1% (inactive)
O=C(NCCCCNC(=O)c1cccnc1)c1cccnc1,514,10.1% (inactive),8.2% (inactive),99.6,-31.4% (inactive),116,-0.64 (inactive),3.6e-05 (inactive),0.00666 (inactive),13.9% (inactive),26.9% (inactive)
COc1cc(NC(=O)Nc2cccc(Cl)c2)c(OC)cc1NC(=O)CN1CCCCC1,709,-15.2% (inactive),1% (inactive),126,-45.1% (inactive),132,-0.407 (inactive),-4e-05 (inactive),0.00392 (inactive),14.5% (inactive),-1.73% (inactive)
Cc1ccc(N(C)C(=O)N2CCN(c3ccccn3)CC2)cc1,525,-0.8% (inactive),30.2% (inactive),59.5,-41% (inactive),97.6,-0.59 (inactive),-2.8e-05 (inactive),0.00868 (inactive),5.03% (inactive),27.2% (inactive)
CC(C)(O)C#Cc1ccc(C(=O)N2CCN(C(=O)c3ccco3)CC2)cc1,547,-7.8% (inactive),-25.3% (inactive),121,45.3% (inactive),133,-0.51 (inactive),-3.3e-05 (inactive),0.00463 (inactive),16.5% (inactive),13.5% (inactive)
Cc1nc(NC(=O)c2csc3ccccc23)sc1C,386,-2.7% (inactive),-3.7% (inactive),103,-38.1% (inactive),117,-0.504 (inactive),-5.5e-05 (inactive),0.00508 (inactive),-31.4% (inactive),-86.4% (inactive)
COC(=O)COc1cccc(NC(=O)COc2ccccc2)c1,349,-2.7% (inactive),-0.4% (inactive),115,-94.8% (inactive),104,-0.336 (inactive),3.4e-07 (inactive),0.00642 (inactive),1.13% (inactive),20.7% (inactive)
COc1cccc(NC(=O)N2CCN(C(=O)C(Cc3ccc(OC)c(OC)c3)NC(C)=O)CC2)c1 (stereo not drawn),364,-0.5% (inactive),-4% (inactive),107,-47.6% (inactive),99.9,-0.355 (inactive),-3.6e-05 (inactive),0.00701 (inactive),12.1% (inactive),22.8% (inactive)
COC(=O)c1ccc(CSc2nc3c(cnn3-c3ccc(F)cc3)c(=O)[nH]2)o1,653,-12.7% (inactive),-1.4% (inactive),106,-44.8% (inactive),113,-0.545 (inactive),5.2e-05 (inactive),0.00536 (inactive),-5.97% (inactive),18.8% (inactive)
Cc1cc(N2CCN(c3ccccn3)CC2)n2nc(C)nc2n1,435,3.5% (inactive),-16.4% (inactive),105,-4.2% (inactive),111,-0.376 (inactive),-3.3e-05 (inactive),0.00609 (inactive),12.8% (inactive),-7.58% (inactive)
CC(NC(=O)OC(C)(C)C)C(=O)N1CCCC1C(=O)NC(Cc1ccccc1)C(N)=O (stereo not drawn) (Boc-Ala-Pro-Phe-NH2; configuration not given here),220,9.7% (inactive),-15.1% (inactive),85.5,-30.7% (inactive),93.1,-0.498 (inactive),-3.8e-06 (inactive),0.00536 (inactive),19.8% (inactive),22.4% (inactive)
Cc1ccc(NC(=O)c2ccco2)c(NC(=O)c2cccs2)c1,684,4.8% (inactive),9.4% (inactive),103,-119% (inactive),111,-0.375 (inactive),2e-06 (inactive),0.00493 (inactive),14.6% (inactive),16.5% (inactive)
C=CCN(CC=C)C(=O)c1ccncc1,267,-14% (inactive),4.9% (inactive),53.2,-86.3% (inactive),110,-0.501 (inactive),1.1e-05 (inactive),0.00479 (inactive),4.76% (inactive),5.55% (inactive)
C/C(Nc1cccc(F)c1)=C(/C#N)C(N)=O,640,3.4% (inactive),1.6% (inactive),104,48.6% (inactive),106,-0.361 (inactive),-3.8e-05 (inactive),0.00545 (inactive),-10.6% (inactive),-10.3% (inactive)
O=C(NC1CCCC1)C1CC1c1ccccc1 (stereo not drawn),516,-4.3% (inactive),-5.1% (inactive),99.7,26.9% (inactive),78.4,-0.617 (inactive),-1.4e-05 (inactive),0.00431 (inactive),8.1% (inactive),8.52% (inactive)
O=C(CN1CCN(Cc2ccc(F)cc2Cl)C1=O)NCCCN1CCOCC1,477,7% (inactive),-27.6% (inactive),65.3,-63.8% (inactive),99.9,-0.523 (inactive),-3.8e-05 (inactive),0.00757 (inactive),0.912% (inactive),36.5% (inactive)
CC1CCN(C(=O)CSCC(=O)Nc2nc(-c3cccs3)cs2)CC1,734,-3.4% (inactive),17.8% (inactive),94.3,-38.7% (inactive),114,-0.495 (inactive),-1.9e-05 (inactive),0.00893 (inactive),4.81% (inactive),-0.513% (inactive)
Nn1cnnc1SCC(=O)Nc1ccc2c(c1)OCCO2,553,7.2% (inactive),-23.3% (inactive),96,-74.7% (inactive),208,-0.351 (inactive),-8.3e-06 (inactive),0.00546 (inactive),1.38% (inactive),-17% (inactive)
CC1CCCCC1NC(=O)CCCc1nc2ccccc2c(=O)[nH]1 (stereo not drawn),364,-2.1% (inactive),5.3% (inactive),87.7,-11.1% (inactive),79.6,-0.618 (inactive),-2.3e-05 (inactive),0.00379 (inactive),7.71% (inactive),17.2% (inactive)
Cc1nc2c(-c3ccc(F)cc3)c(C)nn2c(C)c1CCC(=O)NC(C)CCc1ccco1 (stereo not drawn),791,0.6% (inactive),-37.7% (inactive),99.5,-23.2% (inactive),110,-0.568 (inactive),-3.3e-05 (inactive),0.00479 (inactive),4.5% (inactive),26.9% (inactive)
CCOC(=O)C(CC)Sc1nc2c(c(=O)[nH]c(=O)n2C)n1C/C=C(/C)Cl (stereo not drawn),775,-12.9% (inactive),18% (inactive),96.3,18.5% (inactive),106,-0.601 (inactive),-6.7e-05 (inactive),0.00361 (inactive),14.5% (inactive),19.1% (inactive)
O=C(Nc1nccs1)c1cccc(NC(=O)C2CC2)c1,411,-0.5% (inactive),-6.6% (inactive),98,-19% (inactive),116,-0.409 (inactive),-3.4e-05 (inactive),0.00472 (inactive),2.3% (inactive),-13.6% (inactive)
CC(=O)c1cn(CC(=O)NCc2ccc3c(c2)OCO3)c2ccccc12,326,-2.1% (inactive),-11.9% (inactive),108,-24.5% (inactive),107,-0.534 (inactive),-9.1e-05 (inactive),0.00566 (inactive),11.9% (inactive),9.83% (inactive)
COc1cccc(CN2CCN(C(=O)c3ccco3)CC2)c1OC,513,13.6% (inactive),-4.9% (inactive),100,-347% (inactive),128,-0.595 (inactive),1.5e-05 (inactive),0.00742 (inactive),11.8% (inactive),8.85% (inactive)
CCC(c1nnnn1Cc1ccco1)N(CCc1ccccc1)Cc1cc2cccc(C)c2[nH]c1=O (stereo not drawn),788,-8.4% (inactive),-2.2% (inactive),86.2,-19.1% (inactive),110,-0.396 (inactive),-1.9e-05 (inactive),0.00487 (inactive),25.2% (inactive),31.5% (inactive)
